Assay results from the supplement of paper PMC11219838.
Values without a mark were called inactive.

How the values were obtained:
Conditions in all cases: 60 µM; 5 days; temperature: 20 °C
Meloidogyne hapla J2 = test: proportion of mobile M. hapla J2 relative to DMSO control (fraction of DMSO control); higher = more viable, less nematicidal, active = 0.7 or less
Summary of the method: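 About 25 M. hapla J2 were added per 96-well well in distilled water, and compound was pinned to 60 µM final (0.6% v/v DMSO). Sealed plates were shaken at 200 rpm for 5 days at 20 °C, then 2 µL 1 M NaOH was added before microscopic mobility scoring. Mobility was divided by the mean of eight DMSO wells on the same plate, and two biological replicates were averaged.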

[1] = tested on: Caenorhabditis elegans dauer (daf-2(e1370)); test: proportion of mobile C. elegans dauer larvae relative to DMSO control (fraction of DMSO control); higher = more viable, less nematicidal, active = 0.63 or less; extreme values may be limits of the assay
Summary of the method: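 Compound was added by pinning to 60 µM final, giving 0.6% v/v DMSO, in 96-well plates containing about 20 C. elegans dauers per well in liquid NGM. These dauers came from synchronized larvae held on MYOB plates with E. coli OP50 for 48 h at 25 °C. Plates were sealed and shaken at 200 rpm at 20 °C for 5 days. Under a dissection microscope, the proportion of mobile worms was scored relative to DMSO wells, and two biological replicates were averaged.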

Ditylenchus dipsaci = test: proportion of mobile D. dipsaci (mixed stage) relative to DMSO control (fraction of DMSO control); higher = more viable, less nematicidal, active = 0.86 or less; extreme values may be limits of the assay
Summary of the method: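 D. dipsaci were grown on pea plants in Gamborg B-5 agar and extracted through a filter funnel into water, and about 20 worms were added per 96-well well in distilled water. Compound was pinned to 60 µM final (0.6% v/v DMSO), and sealed plates were shaken at 200 rpm for 5 days at 20 °C. After 2 µL 1 M NaOH was added, mobile worms were scored microscopically. Mobility was expressed relative to DMSO controls and averaged over two biological replicates.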

Cc1cc(OCc2nc(-c3ccncc3)no2)c(C)cc1Br
proportion of mobile M. hapla J2 (Meloidogyne hapla J2): 0.866
proportion of mobile C. elegans dauer larvae [1]: 1
proportion of mobile D. dipsaci (Ditylenchus dipsaci): 1

CCOc1nc(-c2ccc(C)cc2)ccc1-c1noc(-c2ccncc2)n1
proportion of mobile M. hapla J2 (Meloidogyne hapla J2): 0.901
proportion of mobile C. elegans dauer larvae [1]: 1
proportion of mobile D. dipsaci (Ditylenchus dipsaci): 1

Cc1cc(C)cc(OCc2nc(-c3cc(C)nc4ccccc34)no2)c1
proportion of mobile M. hapla J2 (Meloidogyne hapla J2): 1.02
proportion of mobile C. elegans dauer larvae [1]: 1
proportion of mobile D. dipsaci (Ditylenchus dipsaci): 1

c1csc(-c2nnc(-c3cccs3)o2)c1
proportion of mobile M. hapla J2 (Meloidogyne hapla J2): 0.754
proportion of mobile C. elegans dauer larvae [1]: 0.786
proportion of mobile D. dipsaci (Ditylenchus dipsaci): 0.769 (active)

CCCc1ccc(-c2ccc(-c3nc(-c4ccccn4)no3)cc2)cc1
proportion of mobile M. hapla J2 (Meloidogyne hapla J2): 0.978
proportion of mobile C. elegans dauer larvae [1]: 1
proportion of mobile D. dipsaci (Ditylenchus dipsaci): 1

Brc1ccc(-c2noc(-c3ccc(Br)o3)n2)o1
proportion of mobile M. hapla J2 (Meloidogyne hapla J2): 0.949
proportion of mobile C. elegans dauer larvae [1]: 1
proportion of mobile D. dipsaci (Ditylenchus dipsaci): 1

Fc1ccc(-c2noc(-c3ccc(Cl)cc3)n2)cc1
proportion of mobile M. hapla J2 (Meloidogyne hapla J2): 1.03
proportion of mobile C. elegans dauer larvae [1]: 1
proportion of mobile D. dipsaci (Ditylenchus dipsaci): 1

COc1ccccc1-c1nnc(SCC(=O)OCc2ccccc2)o1
proportion of mobile M. hapla J2 (Meloidogyne hapla J2): 0.978
proportion of mobile C. elegans dauer larvae [1]: 1
proportion of mobile D. dipsaci (Ditylenchus dipsaci): 1

Clc1ccc(OCc2ccccc2)c(-c2nc(-c3cccnc3)no2)c1
proportion of mobile M. hapla J2 (Meloidogyne hapla J2): 1.01
proportion of mobile C. elegans dauer larvae [1]: 1
proportion of mobile D. dipsaci (Ditylenchus dipsaci): 0.917

COc1cccc(-c2noc(COc3ccc(C)cc3C)n2)c1
proportion of mobile M. hapla J2 (Meloidogyne hapla J2): 0.941
proportion of mobile C. elegans dauer larvae [1]: 1
proportion of mobile D. dipsaci (Ditylenchus dipsaci): 1

Cc1ccc(-c2noc(COc3ccc(Cl)cc3)n2)cc1
proportion of mobile M. hapla J2 (Meloidogyne hapla J2): 1.02
proportion of mobile C. elegans dauer larvae [1]: 1
proportion of mobile D. dipsaci (Ditylenchus dipsaci): 1

CC(C)(C)c1ccc(-c2nnc(SCC(=O)c3ccc(F)cc3)o2)cc1
proportion of mobile M. hapla J2 (Meloidogyne hapla J2): 0.825
proportion of mobile C. elegans dauer larvae [1]: 1
proportion of mobile D. dipsaci (Ditylenchus dipsaci): 1

COc1ccc(-c2nnc(SCC(=O)Nc3cccc(Cl)c3Cl)o2)cc1
proportion of mobile M. hapla J2 (Meloidogyne hapla J2): 0.932
proportion of mobile C. elegans dauer larvae [1]: 1
proportion of mobile D. dipsaci (Ditylenchus dipsaci): 1

Cc1nc(CSc2nnc(-c3ccc(Cl)cc3)o2)cs1
proportion of mobile M. hapla J2 (Meloidogyne hapla J2): 0.947
proportion of mobile C. elegans dauer larvae [1]: 1
proportion of mobile D. dipsaci (Ditylenchus dipsaci): 1

Cc1ccccc1-c1noc(COc2ccccc2)n1
proportion of mobile M. hapla J2 (Meloidogyne hapla J2): 0.764
proportion of mobile C. elegans dauer larvae [1]: 1
proportion of mobile D. dipsaci (Ditylenchus dipsaci): 1

Brc1ccc(-c2nc(-c3cccnc3)no2)cc1
proportion of mobile M. hapla J2 (Meloidogyne hapla J2): 0.984
proportion of mobile C. elegans dauer larvae [1]: 0.552 (active)
proportion of mobile D. dipsaci (Ditylenchus dipsaci): 1

O=C(Nc1ccc(-c2noc(COc3ccccc3)n2)cc1)c1ccc(F)cc1
proportion of mobile M. hapla J2 (Meloidogyne hapla J2): 1.03
proportion of mobile C. elegans dauer larvae [1]: 1
proportion of mobile D. dipsaci (Ditylenchus dipsaci): 1

CCN(CC)C(=O)CSc1nnc(-c2ccc(Br)cc2)o1
proportion of mobile M. hapla J2 (Meloidogyne hapla J2): 1.04
proportion of mobile C. elegans dauer larvae [1]: 1
proportion of mobile D. dipsaci (Ditylenchus dipsaci): 1

Cc1ccc(OCc2nc(-c3cccnc3)no2)c(Br)c1
proportion of mobile M. hapla J2 (Meloidogyne hapla J2): 0.992
proportion of mobile C. elegans dauer larvae [1]: 1
proportion of mobile D. dipsaci (Ditylenchus dipsaci): 1

Cc1cccc(-c2noc(-c3ccccc3Br)n2)c1
proportion of mobile M. hapla J2 (Meloidogyne hapla J2): 0.99
proportion of mobile C. elegans dauer larvae [1]: 1
proportion of mobile D. dipsaci (Ditylenchus dipsaci): 1

COc1ccccc1-c1noc(-c2ccccc2)n1
proportion of mobile M. hapla J2 (Meloidogyne hapla J2): 1.04
proportion of mobile C. elegans dauer larvae [1]: 1
proportion of mobile D. dipsaci (Ditylenchus dipsaci): 1

COc1ccc(CCC(=O)Nc2ccc(-c3noc(COc4ccccc4C)n3)cc2)cc1
proportion of mobile M. hapla J2 (Meloidogyne hapla J2): 0.898
proportion of mobile C. elegans dauer larvae [1]: 1
proportion of mobile D. dipsaci (Ditylenchus dipsaci): 1

COc1ccc(-c2noc(COc3ccc(Cl)c(C)c3)n2)cc1
proportion of mobile M. hapla J2 (Meloidogyne hapla J2): 1.02
proportion of mobile C. elegans dauer larvae [1]: 1
proportion of mobile D. dipsaci (Ditylenchus dipsaci): 1

Cc1cccc(-c2nnc(SCC(=O)NCCc3ccccc3)o2)c1
proportion of mobile M. hapla J2 (Meloidogyne hapla J2): 0.872
proportion of mobile C. elegans dauer larvae [1]: 1
proportion of mobile D. dipsaci (Ditylenchus dipsaci): 1

Cc1ccc(OCc2nc(-c3ccccn3)no2)cc1C
proportion of mobile M. hapla J2 (Meloidogyne hapla J2): 1.01
proportion of mobile C. elegans dauer larvae [1]: 1
proportion of mobile D. dipsaci (Ditylenchus dipsaci): 1

O=C(Nc1ccc(-c2noc(-c3ccc(F)cc3)n2)cc1)c1ccc(Br)o1
proportion of mobile M. hapla J2 (Meloidogyne hapla J2): 0.972
proportion of mobile C. elegans dauer larvae [1]: 1
proportion of mobile D. dipsaci (Ditylenchus dipsaci): 1

COc1ccccc1-c1nnc(SCC(=O)Nc2nc(C)cs2)o1
proportion of mobile M. hapla J2 (Meloidogyne hapla J2): 0.91
proportion of mobile C. elegans dauer larvae [1]: 1
proportion of mobile D. dipsaci (Ditylenchus dipsaci): 1

Brc1ccc(CSc2nnc(-c3cccnc3)o2)cc1
proportion of mobile M. hapla J2 (Meloidogyne hapla J2): 0.911
proportion of mobile C. elegans dauer larvae [1]: 1
proportion of mobile D. dipsaci (Ditylenchus dipsaci): 1

N#Cc1cccc(CSc2nnc(-c3ccncc3)o2)c1
proportion of mobile M. hapla J2 (Meloidogyne hapla J2): 0.745
proportion of mobile C. elegans dauer larvae [1]: 1
proportion of mobile D. dipsaci (Ditylenchus dipsaci): 1

COc1ccc(-c2nnc(SCC(=O)Nc3ccc(Br)c(C)c3)o2)cc1
proportion of mobile M. hapla J2 (Meloidogyne hapla J2): 0.999
proportion of mobile C. elegans dauer larvae [1]: 1
proportion of mobile D. dipsaci (Ditylenchus dipsaci): 1

CCn1c(C)cc(C(=O)CSc2nnc(-c3ccccc3)o2)c1C
proportion of mobile M. hapla J2 (Meloidogyne hapla J2): 0.962
proportion of mobile C. elegans dauer larvae [1]: 1
proportion of mobile D. dipsaci (Ditylenchus dipsaci): 1

Cc1ccc(C)c(OCc2nc(-c3cccnc3)no2)c1
proportion of mobile M. hapla J2 (Meloidogyne hapla J2): 1.04
proportion of mobile C. elegans dauer larvae [1]: 1
proportion of mobile D. dipsaci (Ditylenchus dipsaci): 1

Cn1c(SCc2cccc(F)c2)nnc1-c1ccco1
proportion of mobile M. hapla J2 (Meloidogyne hapla J2): 0.929
proportion of mobile C. elegans dauer larvae [1]: 1
proportion of mobile D. dipsaci (Ditylenchus dipsaci): 1

O=C(CSc1nnc(-c2ccc(Br)cc2)o1)Nc1ccc2ccccc2c1
proportion of mobile M. hapla J2 (Meloidogyne hapla J2): 0.866
proportion of mobile C. elegans dauer larvae [1]: 1
proportion of mobile D. dipsaci (Ditylenchus dipsaci): 1

Fc1ccc(-c2noc(COc3cccc(Cl)c3)n2)cc1
proportion of mobile M. hapla J2 (Meloidogyne hapla J2): 0.908
proportion of mobile C. elegans dauer larvae [1]: 1
proportion of mobile D. dipsaci (Ditylenchus dipsaci): 1

COc1ccc(-c2nc(-c3ccccc3Cl)no2)cc1
proportion of mobile M. hapla J2 (Meloidogyne hapla J2): 0.964
proportion of mobile C. elegans dauer larvae [1]: 1
proportion of mobile D. dipsaci (Ditylenchus dipsaci): 1

O=C(CSc1nnc(-c2ccco2)o1)c1ccccc1
proportion of mobile M. hapla J2 (Meloidogyne hapla J2): 0.974
proportion of mobile C. elegans dauer larvae [1]: 1
proportion of mobile D. dipsaci (Ditylenchus dipsaci): 1

COc1nc(-c2ccccc2)ccc1-c1noc(-c2ccccc2C)n1
proportion of mobile M. hapla J2 (Meloidogyne hapla J2): 0.909
proportion of mobile C. elegans dauer larvae [1]: 1
proportion of mobile D. dipsaci (Ditylenchus dipsaci): 1

COc1ccc(CC(=O)Nc2ccc(-c3noc(-c4ccc(F)cc4)n3)cc2)cc1
proportion of mobile M. hapla J2 (Meloidogyne hapla J2): 0.978
proportion of mobile C. elegans dauer larvae [1]: 1
proportion of mobile D. dipsaci (Ditylenchus dipsaci): 1

O=C(c1ccccc1-c1nc(-c2ccc(Cl)cc2)no1)N1CCCCC1
proportion of mobile M. hapla J2 (Meloidogyne hapla J2): 0.941
proportion of mobile C. elegans dauer larvae [1]: 1
proportion of mobile D. dipsaci (Ditylenchus dipsaci): 1

CC(C)C(=O)Nc1ccccc1-c1nc(-c2ccncc2)no1
proportion of mobile M. hapla J2 (Meloidogyne hapla J2): 0.987
proportion of mobile C. elegans dauer larvae [1]: 1
proportion of mobile D. dipsaci (Ditylenchus dipsaci): 1

COc1ccccc1-c1nc(-c2ccc(Br)cc2)no1
proportion of mobile M. hapla J2 (Meloidogyne hapla J2): 1.04
proportion of mobile C. elegans dauer larvae [1]: 1
proportion of mobile D. dipsaci (Ditylenchus dipsaci): 1

O=C(CSc1nnc(-c2ccc(Cl)cc2)o1)NCc1ccccc1
proportion of mobile M. hapla J2 (Meloidogyne hapla J2): 0.901
proportion of mobile C. elegans dauer larvae [1]: 1
proportion of mobile D. dipsaci (Ditylenchus dipsaci): 1

CCc1cccc(CC)c1NC(=O)CSc1nnc(-c2ccccc2OC)o1
proportion of mobile M. hapla J2 (Meloidogyne hapla J2): 0.758
proportion of mobile C. elegans dauer larvae [1]: 1
proportion of mobile D. dipsaci (Ditylenchus dipsaci): 1

Cc1ccc(NC(=O)CSc2nnc(-c3ccccc3)o2)cc1F
proportion of mobile M. hapla J2 (Meloidogyne hapla J2): 1.02
proportion of mobile C. elegans dauer larvae [1]: 1
proportion of mobile D. dipsaci (Ditylenchus dipsaci): 1

Cc1cccc(C)c1NC(=O)CSc1nnc(-c2ccncc2)o1
proportion of mobile M. hapla J2 (Meloidogyne hapla J2): 0.908
proportion of mobile C. elegans dauer larvae [1]: 1
proportion of mobile D. dipsaci (Ditylenchus dipsaci): 1

CC(C)c1ccc(OCc2nc(-c3ccccn3)no2)cc1
proportion of mobile M. hapla J2 (Meloidogyne hapla J2): 1.01
proportion of mobile C. elegans dauer larvae [1]: 1
proportion of mobile D. dipsaci (Ditylenchus dipsaci): 1
